# Assay outcomes deposited in PubChem by Center for Chemical Genomics, University of Michigan.
# Dicer inh: inhibitors of human Dicer processing of pre-microRNA | AID 1347074 | actives 6% (n = 47,000) | Q9UPY3 | cat-ELCCA pre-miR-21 Dicer processing, chemiluminescence; active compounds read high | z-score at 25 µM; in the data active = z-score above about 3, passing the limit was not always enough;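 note: higher signal means more uncleaved substrate so more Dicer inhibition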
# Hits are given with their value; . = inactive. Only a selection was taken, and hits are over-represented in it overall.
SMILES,Dicer inh
CN(C)/C=C1/N=C(c2ccccc2)OC1=O,.
COc1cc2ncnc(Sc3ccc(C)cc3)c2cc1OC,.
O=[N+]([O-])c1cc(F)ccc1/C=C/N1CCCC1,.
CC1CC(=O)Nc2ccccc2N1C(=O)CCC(=O)O (configuration not stated),.
O=C1CCCc2c1ccc1c3c(ccc21)C(=O)CCC3,.
CN(C)C=Nc1ccccc1Sc1nc2c(Cl)cc(Cl)cc2s1,.
O=C(c1cc2n(n1)C(C(F)(F)F)CC(c1ccc(Cl)cc1)N2)N1CCCCC1 (configuration not stated),.
ONC=Nc1ccccc1Sc1nc2c(Cl)cc(Cl)cc2s1,.
CC(=O)Oc1ccc(C2C(C(=O)OC(C)C)=C(C)NC3=C2C(=O)CCC3)cc1 (configuration not stated),.
CCOC(=O)C(NC(=O)c1cccc(C)c1)(Nc1cccc(C)n1)C(F)(F)F (configuration not stated),.
CCCCC(=O)N(c1ccc2oc(=O)sc2c1)S(=O)(=O)c1ccc(OC)cc1,.
Cn1c2c(c(=O)n(C)c1=O)C(c1ccc(OCc3ccccc3)cc1)C1=C(N2)c2ccccc2C1=O (configuration not stated),.
C=CCN1C(=O)C(O)(CC(=O)c2ccc(OC)cc2OC)c2cc(Br)ccc21 (configuration not stated),.
CC(=O)Oc1ccc(OC(C)=O)c2cc3c(OC(C)=O)ccc(OC(C)=O)c3cc12,.
O=C(O)c1ccccc1N1C(=O)C2C3c4ccccc4C(c4ccccc43)C2C1=O (configuration not stated),4.6
O=C(c1ccc2c(c1)CCO2)N1CCN(C(=O)c2ccc3c(c2)CCO3)CC1,.
COc1ccc(OC2C(=O)N(Cc3ccc4c(c3)OCO4)C2c2cccs2)cc1 (configuration not stated),.
CC1CCc2c(sc3nnn(CC(=O)N4CCCC4)c(=O)c23)C1 (configuration not stated),.
CC(=O)N(c1ccccc1)C(C)C1CC1 (configuration not stated),.
COc1ccc(/C(O)=C2\C(=O)C(=O)N(CCCn3ccnc3)C2c2ccc(C)cc2)cc1 (configuration not stated),.
CCOC(=O)CCc1c(CC(=O)OCC)c[nH]c1/C=N/O,16
O=C(NCc1cccnc1)c1nn2c(C(F)(F)F)cc(-c3ccc(F)cc3)nc2c1Cl,3.1
O=C1CSC(c2cccnc2)N1CCc1ccc(Cl)cc1 (configuration not stated),.
c1ccc(-c2c(-c3ccccc3)n(Cc3ccco3)c3ncnc(NCc4ccco4)c23)cc1,.
CCNC(=S)Nc1sc(C)c(C)c1C(=O)OCC,5.32
SMILES,Dicer inh
Oc1ccccc1/C=N/C(/N=C/c1ccccc1O)c1ccccc1O,.
COc1ccc2nc(C3C(=O)c4ccccc4C3=O)ccc2c1,.
O=C1CCC(=O)N1CNc1c(F)cccc1F,.
c1ccc(CSc2nnc3nc4c5ccccc5c5ccccc5c4nn23)cc1,.
Fc1ccc(NCn2nnc3cc(Cl)ccc32)cc1,.
CCn1c(SCC(=O)O)nc2ccccc21,3.1
O=C1C(Oc2ccccc2)C(c2ccc3c(c2)OCO3)N1CCc1ccc(F)cc1 (configuration not stated),.
COc1ccc2ccnc(C3C(=O)c4ccccc4C3=O)c2c1,.
O=C1c2oc3ccccc3c(=O)c2C(c2ccccc2F)N1c1nccs1 (configuration not stated),.
Nc1c(-c2nnnn2-c2ccc(F)cc2)cnc2cc(Cl)ccc12,.
Nc1nnc(Sc2c(-c3ccccc3)c3ccc(Cl)cc3[nH]c2=O)s1,.
O=C(Nc1ccc(Br)cc1)c1cnn2c1NC(c1cccs1)CC2C(F)(F)F (configuration not stated),3.21
CSc1cccc(NC(=O)c2sc3nc(C)cc(C)c3c2N)c1,.
CCOC(=O)N1CCN(S(C)(=O)=O)CC1,3.5
O=C1CCC(=O)N1CNc1ccccc1C(F)(F)F,.
COC(=O)C(=C(C)C)c1ccc(N(C)C)cc1,.
CS(=O)(=O)NCc1ccc(Cl)cc1,.
Cc1cc(C)cc(OCc2nc(-c3ccc(-n4cccc4)cc3)no2)c1,.
Cc1cc(Nc2ccccc2C)c2cccc(C)c2n1,.
CCCc1nnc(NC(CC)OC(=O)c2cc(C)nc3ccccc23)s1 (configuration not stated),3.1
O=C(c1nn2c(C(F)(F)F)cc(-c3ccccc3)nc2c1Cl)N1CCOCC1,.
S=C(NNc1c(Cl)cncc1Cl)Nc1ccc(Cl)cc1Cl,6.7
CCSc1nc2ccccc2n1CC(N)=O,6.7
Cc1c(Cc2c(F)cccc2Cl)c(=O)oc2cc(OC(=O)c3ccco3)ccc12,.
CSc1nc2c(c(=O)n1C)C1(CCCCC1)Cc1ccccc1-2,.
SMILES,Dicer inh
CC1CC(NC(=S)NC2CC3CC2C2C=CCC32)CC(C)(C)C1 (configuration not stated),3.11
CSc1c(CC(=O)Nc2ccccc2)n(C)c2ccccc12,3.7
O=C1CC(Cc2ccccc2)C(=O)N1c1cccc(Cl)c1 (configuration not stated),.
O=C1/C(=C/c2c(F)cccc2Cl)COc2ccc(F)cc21,.
CCOC(=O)C1=C(C)N(c2ccccc2)C(=O)C1,.
CCCn1c(SCCO)nc2c1c(=O)[nH]c(=O)n2C,.
COC(=O)c1c(NC(=O)c2ccccc2C(=O)O)sc2c1CCC2,3.1
O=C1CC(c2cccs2)Cc2nc(N3CCN(c4ccccc4)CC3)ncc21 (configuration not stated),.
Cn1c2c(c(=O)n(C)c1=O)CN(CCCC(=O)O)CN2,.
FC(F)(F)c1ccnc(NCCNC(=S)NCc2ccco2)n1,.
Cc1ccccc1-c1c(C)oc2c(CN(C)C)c(O)ccc2c1=O,.
COc1ccc(C2NC(=O)c3c(sc4c3CCN(C)C4)N2)cc1 (configuration not stated),.
CC1=C(C(=O)OC2CCCCC2)C(c2coc3ccc(C)cc3c2=O)C2=C(CC(C)(C)CC2=O)N1 (configuration not stated),.
COc1ccccc1-c1nc2ccc(Cl)cc2c(=O)o1,.
CN(C)CCNc1cc(-c2ccccc2)nc2ccccc12,.
COC(=O)CSC(=O)NC(=O)c1ccccc1Oc1ccc(Cl)cc1Cl,.
CCCCC(CC)C(=O)Nc1nc2ccc(S(C)(=O)=O)cc2s1 (configuration not stated),4.8
O=C(CSc1nccc(-c2cccs2)n1)Nc1ccccc1,.
Cc1ccc2c(c1)C(=O)C(=O)N2CCOc1ccc(Br)cc1,.
COc1ccc(NC(=O)CSc2c(Cl)c(Cl)cc(Cl)c2Cl)cc1,.
COC(=O)COc1ccc2c(=O)c(Oc3cc(C)cc(C)c3)c(C(F)(F)F)oc2c1,.
Cc1ccc2ccc(C(Nc3ccccn3)c3ccc(Cl)cc3)c(O)c2n1 (configuration not stated),4.8
CCOC(=O)c1cnc(NNC(C)=O)nc1C(F)(F)F,3.1
Cc1nc2ccc(Br)cc2c(=O)o1,.
Cc1cc(C)c2c(n1)sc1c(=O)sc(NC(=O)c3ccc(C(F)(F)F)nc3C)nc12,.
SMILES,Dicer inh
CCOC(=O)COc1ccc2c(-c3ccccc3)cc(=O)oc2c1,.
CN(C)CCN(Cc1ccccc1)C(=O)C(C(=O)c1ccccc1)n1ccccc1=O (configuration not stated),.
CCOC(=O)CN(C(=O)CSc1nc(C)cc(C)c1C#N)c1ccccc1,.
Cc1ccc(Sc2ncccc2C2=N/C(=C\N(C)C)C(=O)O2)cc1,.
CC(C)c1ccc(Nc2nnns2)cc1,6.8
Cc1ccc(-c2nn3c(C)nnc3s2)cc1NC(=O)CC(C)C,.
COc1ccc(C(=O)CC(=O)c2ccc(C(C)(C)C)cc2)cc1,.
FC(F)(F)c1cc(-c2cccs2)n2ncnc2n1,.
